# In PubChem BioAssay (Tox21):
# Where “and” joins values, the source holds several entries; their conditions need not be identical. Equal values may be shown once. Unmarked numbers belong to inactive results. Results filed as inconclusive are left out. Where a call stands in place of a potency, no number is given. Calls of active or inactive are those of the source. Unless noted, calls follow the shape of the dose curve; as a rule, active = well fitted curve in the direction sought with a large enough effect in the repeat runs; inconclusive = weak or mixed curves; inactive = flat fitted curve, though single readings scatter.
# How the values were obtained:
# [1] = qHTS assay to test for compound auto fluorescence at 535 nm (green) in HEK293 cells (AID 720680)
# [2] = qHTS assay to test for compound auto fluorescence at 460 nm (blue) in HEK293 cell free culture (AID 720681)
# Procedure, shortened: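 Test compounds were pinned into cell-free culture medium (DMEM with 10% FBS) and fluorescence was read directly at Ex/Em 405/460 nm. Signals were expressed as fluorescence equivalents of triamterene, with DMSO vehicle as control.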
# [3] = qHTS assay to test for compound auto fluorescence at 535 nm (green) in HEK293 cell free culture (AID 720682)
# Procedure, shortened: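 Using fluorescein as calibrant, autofluorescence was quantified at 485/535 nm in cell-free DMEM containing 10% FBS after pintool addition of compound or vehicle.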
# [4] = qHTS assay to test for compound auto fluorescence at 590 nm (red) in HEK293 cell free culture (AID 720683)
# Procedure, shortened: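 Tox21 10K library compounds were pinned into cell-free DMEM with 10% FBS and fluorescence was read at excitation 540 nm. Activity is expressed as Rose Bengal sodium equivalency.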
# [5] = qHTS assay to test for compound auto fluorescence at 590 nm (red) in HepG2 cell free culture (AID 720684)
# Procedure, shortened: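 Ex 540 / Em 590 nm read of compound in cell-free MEM (10% FBS). Rose Bengal sodium reference.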
# [6] = qHTS assay to test for compound auto fluorescence at 460 nm (blue) in HepG2 cell free culture (AID 720685)
# Procedure, shortened: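 Cell-free plates of MEM plus 10% FBS received 23 nL compound or DMSO vehicle; blue-channel (405/460 nm) intensity scored against triamterene as reference fluorophore.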
# [7] = qHTS assay to test for compound auto fluorescence at 535 nm (green) in HepG2 cell free culture (AID 720686)
# [8] = qHTS assay to test for compound auto fluorescence at 460 nm (blue) in HepG2 cells (AID 720687)
# Procedure, shortened: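 Cells (2,000/well in MEM with 10% FBS) attached overnight at 37 C, then were exposed to compound or DMSO for 1 hr at 37 C, 5% CO2. Fluorescence read at Ex/Em 405/460 nm, expressed as triamterene-equivalent signal.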
# [9] = target: Glucocorticoid receptor (Homo sapiens) (UniProt P04150); assay: qHTS assay to identify small molecule agonists of the glucocorticoid receptor (GR) signaling pathway (AID 720691; active = well fitted activation curve with a large enough effect in the signal ratio in the repeat runs, not every such curve was filed as active; the % refers to the signal ratio); conditions: GR-bla HeLa, beta-lactamase reporter ratio, 18 h; activation: at 62.4 µM (top of the series)
# Chain of Glucocorticoid receptor (Homo sapiens) (P04150 whole entry, looked up): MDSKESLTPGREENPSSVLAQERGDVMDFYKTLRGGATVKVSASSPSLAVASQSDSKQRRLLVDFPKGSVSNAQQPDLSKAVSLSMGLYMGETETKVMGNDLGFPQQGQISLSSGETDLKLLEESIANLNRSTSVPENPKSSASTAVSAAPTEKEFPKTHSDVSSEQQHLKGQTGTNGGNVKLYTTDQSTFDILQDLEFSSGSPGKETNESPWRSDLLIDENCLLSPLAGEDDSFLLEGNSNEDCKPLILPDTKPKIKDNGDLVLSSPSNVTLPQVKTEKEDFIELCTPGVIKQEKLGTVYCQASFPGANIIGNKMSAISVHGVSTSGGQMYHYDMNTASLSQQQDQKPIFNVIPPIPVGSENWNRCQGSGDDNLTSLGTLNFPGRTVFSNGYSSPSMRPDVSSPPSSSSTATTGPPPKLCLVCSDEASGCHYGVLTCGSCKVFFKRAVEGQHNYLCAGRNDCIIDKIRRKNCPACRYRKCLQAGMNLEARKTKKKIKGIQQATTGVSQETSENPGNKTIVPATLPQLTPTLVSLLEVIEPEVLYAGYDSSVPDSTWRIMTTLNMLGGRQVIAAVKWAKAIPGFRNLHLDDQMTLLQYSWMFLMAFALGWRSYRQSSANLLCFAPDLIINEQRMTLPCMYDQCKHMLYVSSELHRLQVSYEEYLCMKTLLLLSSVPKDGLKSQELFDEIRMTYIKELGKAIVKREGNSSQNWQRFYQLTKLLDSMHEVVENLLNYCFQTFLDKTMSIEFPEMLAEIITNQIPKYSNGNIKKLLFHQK
# Procedure, shortened: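 Measures GR pathway activation through a GRE-beta-lactamase reporter stably integrated in HeLa cells, with 18 h compound treatment at 37 C and fluorescence detection using a FRET substrate.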
# [10] = target: Glucocorticoid receptor (Homo sapiens) (UniProt P04150); assay: qHTS assay to identify small molecule antagonists of the glucocorticoid receptor (GR) signaling pathway (AID 720692; active = well fitted inhibition curve with a large enough effect in the signal ratio in the repeat runs, not every such curve was filed as active; the % refers to the signal ratio; also: potency is read from the fitted curve at half-maximal effect)
# Procedure, shortened: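 Tox21 10K library screened in concentration-response for blockade of dexamethasone (5 nM final)-induced GRE-bla reporter activity in HeLa cells; 18 h treatment, fluorescence read.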
Structure (SMILES),"fluorescence, % of fluorescein [1]","fluorescence, % of fluorescent control [2]",activity change [3],"fluorescence, % of fluorescent control [4]","fluorescence, % of Rose Bengal [5]","fluorescence, % of fluorescent control [6]","fluorescence, % of fluorescein control [7]","fluorescence, % of fluorescent control [8]",Potency [9],Potency [10],Potency [1],Potency [2],Potency [3],Potency [4],Potency [5],Potency [6],Potency [7],Potency [8]
CCOC(=O)[C@@](C)(N)Cc1ccc(O)c(O)c1,-0.0378% [at 18.6 µM],0.186% [at 18.6 µM],"-0.0329% [at 18.6 µM, active compounds read high]",0.256% [at 18.6 µM],0.0263% [at 18.6 µM],0.193% [at 18.6 µM],-0.0478% [at 18.6 µM],0.0997% [at 18.6 µM],inactive,inactive,–,–,–,–,–,–,–,–
CCNc1nc(NC(C)CC)nc(OC)n1 (configuration not stated),–,–,–,–,–,–,–,–,inactive,inactive,inactive,inactive,inactive,inactive,inactive,inactive,inactive,inactive
C/C=C/C=N/NC(=O)c1ccncc1,–,–,–,–,–,–,–,–,inactive,inactive,inactive,inactive,inactive,inactive,inactive,inactive,inactive,inactive
O=C(O)CC(=O)O,–,–,–,–,–,–,–,–,inactive,–,inactive,inactive,inactive,inactive,inactive,inactive,inactive,–
Brc1ccccc1-c1ccccc1,–,–,–,–,–,–,–,–,inactive,–,inactive,inactive,inactive,inactive,inactive,inactive,inactive,inactive
C/C=C/C(=O)Oc1c(CCCCCC(C)C)cc([N+](=O)[O-])cc1[N+](=O)[O-],–,–,–,–,–,–,–,–,–,3.09 µM (active),inactive,inactive,inactive,inactive,inactive,inactive,inactive,inactive
CN(Cc1cc(Br)cc(Br)c1N)C1CCCCC1,–,–,–,–,–,–,–,–,inactive,inactive,inactive,inactive,inactive,inactive,inactive,inactive,inactive,inactive
Oc1ccc(-c2ccccc2)c(Cl)c1,–,–,–,–,–,–,–,–,inactive,inactive,inactive,inactive,inactive,inactive,inactive,inactive,inactive,inactive
S=P(N1CC1)(N1CC1)N1CC1,–,–,–,–,–,–,–,–,inactive,inactive,inactive,inactive,inactive,inactive,inactive,inactive,inactive,inactive
C=C(c1ccc(C(=O)O)cc1)c1cc2c(cc1C)C(C)(C)CCC2(C)C,–,–,–,–,–,–,–,–,–,9.77 µM (active),inactive,inactive,inactive,inactive,inactive,inactive,inactive,inactive
CN1[C@@H]2CC[C@H]1CC(OC(=O)C(CO)c1ccccc1)C2 (some centres not stated),–,–,–,–,–,–,–,–,inactive,inactive,inactive,inactive,inactive,inactive,inactive,inactive,inactive,inactive
COc1ccccc1OCCNCC(O)COc1cccc2[nH]c3ccccc3c12 (configuration not stated),–,–,–,–,–,–,–,–,inactive,–,inactive,inactive,inactive,inactive,inactive,inactive,inactive,inactive
N#CSCSc1nc2ccccc2s1,–,–,–,–,–,–,–,–,–,24.5 µM (active),inactive,inactive,inactive,inactive,inactive,inactive,inactive,inactive
NCCCC(O)(P(=O)(O)O)P(=O)(O)O,–,–,–,–,–,–,–,–,inactive,inactive,inactive,inactive,inactive,inactive,inactive,inactive,inactive,inactive
COc1cc(C(C)C)c2c(c1)S(=O)(=O)N(COc1cc(=O)n3cccc(OCCN4CCCCC4)c3n1)C2=O,-0.188% [at 18.6 µM],-0.0582% [at 18.6 µM],"-0.182% [at 18.6 µM, active compounds read high]",0.355% [at 18.6 µM],-0.164% [at 18.6 µM],-0.155% [at 18.6 µM],-0.0973% [at 18.6 µM],0.0401% [at 18.6 µM],–,10.4 µM (active),–,–,–,–,–,–,–,–
CCCC(CC)CCCCCCCN (configuration not stated),–,–,–,–,–,–,–,–,inactive,inactive,inactive,inactive,inactive,inactive,inactive,inactive,inactive,inactive
O=C1NC2CCCCN2C12CCN(CCCN1c3ccccc3CCc3ccc(Cl)cc31)CC2 (configuration not stated),–,–,–,–,–,–,–,–,inactive,23.9 µM (active),inactive,inactive,inactive,inactive,inactive,inactive,inactive,inactive
CSc1c(Cl)c(Cl)c(Cl)c(Cl)c1Cl,–,–,–,–,–,–,–,–,inactive,inactive,inactive,inactive,inactive,inactive,inactive,inactive,inactive,inactive
CCCCNc1c(C(=O)OCC)c(C)nc2c1cnn2CC,–,–,–,–,–,–,–,–,inactive,inactive,inactive,inactive,inactive,inactive,inactive,inactive,inactive,inactive
CCN(CC)CCSC(=O)C(c1ccccc1)c1ccccc1,–,–,–,–,–,–,–,–,inactive,19 µM (active) and 10.7 µM (active),inactive,inactive,inactive,inactive,inactive,inactive,inactive,inactive
